Compounds without any hit were thinned out: in the full panel of roughly 83,000, 20% have a hit.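 Cell lines were cultured in 96-well plates, exposed to a single compound concentration, and assessed for percent growth 48 hours later.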 Values without a mark were called inactive. Active and inactive are the calls of the source.
Test system: HCC-2998 colon
Test: NCI-60 one-dose screen, 48 h (100 = growth as untreated, 0 = no growth, -100 = all killed)
Conditions: 10 µM unless noted
Procedure: Growth inhibition of the HCC-2998 human tumor cell line is measured as a screen for anti-cancer activity. Cells are grown in 96 well plates and exposed to the test compound for 48 hours. Compounds are tested at a single concentration, which is 10^-5 M for most compounds. The reported endpoint is percent growth (GI% or GIPRCNT), where numbers from 0 - 100% represent growth inhibition, and numbers from -100% - 0 represent cell death. For example, a value of 40 represents 60% growth inhibition. A value of 0 means no net growth occurred over the course of the experiment. A value of -40 indicates 40% of cells at the beginning of the experiment died by the end of the experiment. A value of -100 means all cells are dead at the end of the experiment.
NCI-60 Human Tumor Cell Lines Screen was performed using the standard one-dose NCI protocol, which is described in more detail at https://dtp.cancer.gov/discovery_development/nci-60/default.htm.
Compounds with GIPRCNT values below 10 were considered active. Activity score was based on GIPRCNT using the following formula: […]
Score is 0 for GIPRCNT values of 100 or above, 50 for GIPRCNT values of 0, and 100 for GIPRCNT values of -100.

Row | Structure (SMILES) | growth
1 | CC(=O)CCSc1ccc(OC(C)=O)cc1 | 89.7%
2 | COc1ccc(-c2cnc(N)nc2-c2ccc(OC)cc2O)cc1 | 103%
3 | CCN(CC)CCCC(C)Nc1c2c(nc3ccc(OC)cc13)CCCC2 (stereo not given) | 103%
4 | COc1cc(C2NC(c3cc(OC)c(OC)c(OC)c3)C(C#N)(C#N)C2(C#N)C#N)cc(OC)c1OC (stereo not given) | 98.7%
5 | Cc1ccc(C(c2c(O)c3cc(Br)ccc3[nH]c2=O)c2c(O)c3cc(Br)ccc3[nH]c2=O)cc1 | 94.4%
6 | CCCCCCCCCCCCC1CCC/C=C\CCC(=O)O1 (stereo not given) | 104%
7 | COc1ccc(Nc2nc(N)nc3c2CCc2occc2-3)cc1 | 108%
8 | O=C(Nc1ccc2ncnc(Nc3ccc(Oc4cccc(F)c4)c(Cl)c3)c2c1)c1ccc(CN2CCOCC2)cc1 | 69%
9 | CC1(C)CC[C@]2(C(=O)NCC#CCN3CCOCC3)CC[C@]3(C)C(=CC[C@@H]4[C@@]5(C)Cc6c([nH]c7ccccc67)C(C)(C)[C@@H]5CC[C@]43C)[C@@H]2C1 | 105%
10 | COc1cc2nc(-c3ccc(C(F)(F)F)cc3)cc(OCCN3CCCC3)c2cc1OC | 82%
11 | COc1ccc(OC)c(/C=C/[C@H]2O[C@@H](C)[C@H](O)[C@@H]2O)c1 | 108%
12 | COc1cc(/C=C2\C(=O)N(Cc3ccc(Cl)cc3)c3ccccc32)cc(OC)c1OC | -28.5% (active)
13 | O=C(Nc1nc2ccc(C(=O)N3CCN(c4ccc(Cl)c(Cl)c4)CC3)cc2s1)c1ccc(NCCc2ccccc2)c([N+](=O)[O-])c1 | 105%
14 | CCCC1C(C(=O)OCC)=C(N)Oc2cc(O)ccc21 (stereo not given) | 105%
15 | S=c1[nH]cccc1-c1nnc2n1Nc1nc3ccc(Cl)cc3cc1CS2 | 106%
16 | Cn1c(COC(=O)NCCn2ccnc2)nc2c(N3CCOCC3)nc(-c3ccccc3)nc21 | -82.1% (active)
17 | CCn1cc(C2NC(=O)c3ccccc3N2)c2cccc(C)c21 (stereo not given) | 9.07% (active)
18 | O=C1CCCCCCCCC(O)C(O)CCCC(c2cccs2)O1 (stereo not given) | 118%
19 | O=C(CN1CCOCC1)Nc1ccc2ncnc(Nc3ccc(Oc4cccc(F)c4)c(Cl)c3)c2c1 | 101%
20 | COc1ccc(CNCCN2C(=O)c3ccc4c5c(ccc(c35)C2=O)C(=O)N(CCNCc2ccc(OC)cc2)C4=O)cc1 | -92.3% (active)

Row | Structure (SMILES) | growth
21 | Cc1nc2sc(C(=O)Nc3ccccc3)c(N)c2cc1C(=O)c1ccc(C(F)(F)F)cc1 | 104%
22 | CC(C)(C)OC(=O)N1C/C(=C\c2ccoc2)C(=O)/C(=C/c2ccoc2)C1 | 98.9%
23 | O=C(Nc1nc2ccc(S(=O)(=O)Nc3ccc(C4(C(F)(F)F)CC4)cc3)cc2[nH]1)c1cnccn1 | 63.4%
24 | COC(=O)C1=C(C(=O)ONCCN(C)C)C2C=CC1(C(Cc1ccccc1)Nc1ccc(F)cc1)O2 (stereo not given) | 107%
25 | COc1cc(CCNc2nc3cc(N)cc(N)c3nc2-c2ccccc2)cc(OC)c1 | -5.77% (active)
26 | C=C(C)[C@@H]1CC[C@]2(CO)CC[C@]3(C)[C@H](CC[C@@H]4[C@@]5(C)CCCNC(C)(C)[C@@H]5CC[C@]43C)[C@@H]12 | -5.02% (active)
27 | COc1ccccc1OCC(=O)N1CCCCCC1 | 108%
28 | CCC1(CC)NC(=O)c2c(c3ccc(Cl)c(Cl)c3n2C)C1C#N (stereo not given) | 97.5%
29 | C=C1C(=O)O[C@H]2[C@H]1CC/C(COC(=O)CCCCCC(=O)OC/C1=C/CC[C@@]3(C)O[C@H]3[C@H]3OC(=O)C(=C)[C@@H]3CC1)=C\CC[C@@]1(C)O[C@@H]21 | 84.5%
30 | CCN(CC)CCCC(Nc1c2ccc(Cl)cc2nc2ccc(OC)cc12)c1ccc(Cl)cc1 (stereo not given) | -75.4% (active)
31 | C1=C2CNCC3=Cc4ccc5ccccc5c4OC23Oc2c1ccc1ccccc21 | 56.9%
32 | Cc1c2c(cc[n+]1Cc1ccccc1)c1ccc(OCC3CCCCC3)cc1n2CC1CCCCC1 | -93.2% (active)
33 | CC[C@H](CC[C@@H](C)[C@H]1CC[C@H]2[C@@H]3CC=C4C[C@@H](OCCc5nn[nH]n5)CC[C@]4(C)[C@H]3CC[C@]12C)C(C)C | 109%
34 | C#CC(=O)Nc1cccc2c1cc(C)n2-c1nc2c(c(NCc3ccccc3)n1)CCCC2 | -89.9% (active)
35 | OC1(c2ccc(Cl)c(C(F)(F)F)c2)CCN(CCCC(c2ccc(F)cc2)c2ccc(F)cc2)CC1 | -97.2% (active)
36 | O=C(N/N=C/c1ccncc1)c1ccccc1Nc1cccc(C(F)(F)F)c1 | 77.8%
37 | O=S(=O)(NCCCNc1nccc(-c2c(-c3ccccc3)nc3occn23)n1)c1ccc(Cl)cc1 | 102%
38 | COc1ccc(C(=O)c2cc3c(N)c(C(=O)Nc4cccc(Cl)c4C)sc3nc2C)cc1 | 17.1%
39 | NC(=O)c1ccc[n+](CC(=O)N2CCN(c3cc4c(cc3F)c(=O)c(C(=O)O)cn4C3CC3)CC2)c1 | 115%
40 | Brc1ccc(C2CC(c3cccc(Nc4ccncc4)c3)=NN2c2ccccc2)cc1 (stereo not given) | 19.2%

From PubChem BioAssay (NCI)
